# Where “and” joins values, the source holds several entries; their conditions need not be identical. Identical values can stand only once. In all, about 310,000 compounds went through this assay and about 11,000 (3.5%) were called active. About 8% were inconclusive and are not listed. The entries come from a sample that favours actives as a whole. Unmarked numbers belong to inactive results. Calls follow the shape of the dose curve; as a rule, active = well fitted inhibition curve with a large enough effect; inconclusive = small, poorly fitted or top-dose-only effect, or effect the other way; inactive = flat fitted curve, though single readings scatter.
# Assay: VP16 counterscreen qHTS for inhibitors of ROR gamma transcriptional activity;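 also: Gal4-VP16 expression switched on by copper sulfate through the metallothionein promoter; nearly all actives have a fitted effect of over 50% in size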
# Conditions: Drosophila S2 Gal4-VP16 UAS-luciferase, luminescence, 20 h; series mostly up to 53.6 µM; activity, negative = inhibition: at the top concentration
# % is scaled to controls: 0 for no effect and ±100 for the full control effect; potency is read from the fitted curve at half-maximal effect.
SMILES,Potency,"activity, negative = inhibition"
O=S(=O)(NC1CCCCC1N1CCCCC1)c1ccc(Cl)cc1 (stereo not given),,-10.5%
CCCOc1cccc(C(=O)Nc2ccccc2C(=O)N2CCN(C)CC2)c1,,2.85%
Cc1ccc(-c2cnc(NC(=O)CCC(=O)N(C)Cc3ccccc3)n2C)cc1,4.47 µM (active),
O=C(NC(=S)N1CCCCC1c1cccnc1)c1ccccc1 (stereo not given),4.47 µM (active),
CCOC(=O)C1=C(NC(=S)NC(=O)c2ccccc2)c2ccccc2CC1(C)C,11.2 µM (active),
COc1cccc(NC(=O)c2ccccc2N(Cc2ccccc2)S(C)(=O)=O)c1,,-0.142%
C/C(=N\NC(=O)Cc1ccc(Cl)cc1)c1ccccn1,2.51 µM (active),
COc1cccc(-c2coc3cc4oc(=O)c(CC(=O)O)c(C)c4cc23)c1,,-10.5%
CCN1CCN(c2ccc(NC(=O)c3cnccn3)cc2)CC1,,-0.768%
CCOCCCN(C)C1CCN(C(=O)c2oc3ccccc3c2NC(=O)COc2cccc(C)c2)CC1,,-2.07%
O=C(Nc1cccc(NC(=O)c2ccccc2[N+](=O)[O-])c1)c1ccccc1Cl,,-0.237%
N=c1oc2ccccc2cc1C(=O)NCc1ccccc1,,26.3%
CCc1ccc(NC(=O)CC2C(=O)NCCN2C(=S)Nc2ccccc2)cc1 (stereo not given),,1.61%
Oc1ccccc1C1=NN(c2ccccc2)C(c2ccccc2)C1 (stereo not given),,-26.6%
Cc1occc1C(=O)Nc1nnc(C2CCCCC2)s1,,1.48%
Oc1ccccc1CN1CCN(C(c2ccccc2)c2ccccc2)CC1,,15.7%
O=C(Nc1cc(N2CCOCC2)ncn1)NC1(C(F)(F)F)Oc2ccc(Cl)cc2O1 (stereo not given),15.8 µM (active),
O=C(Cc1cccs1)Nc1cccc(-c2nc3ccccc3[nH]2)c1,,15.7%
COc1cccc(-c2nc(CS(=O)CC(=O)NCc3ccc(F)cc3)c(C)o2)c1 (stereo not given),,-0.425%
O=C(Nc1ccc(Sc2ccc(Br)cc2)cc1)c1ccco1,2.82 µM (active),
CC1CCCCN1C(=S)NCc1ccccc1 (stereo not given),,22.1%
CC(C)(C)OC(=O)NNc1c2ccccc2nc2ccccc12,,-22.6%
COc1ccccc1-c1n[nH]c2c1[C@H](C)CC[C@H]2C(C)C,12.6 µM (active),
O=C(Nc1ccc2cn[nH]c2c1)c1ccc(S(=O)(=O)N2CCOCC2)cc1,,0.801%

SMILES,Potency,"activity, negative = inhibition"
COc1ccccc1/C=C/C(=O)NC(=S)N1CCOCC1,8.91 µM (active),
COC(=O)C1[C@H]2SC(C)(C)C(C(=O)OC)N2C(=O)N1Cc1nc2ccccc2s1 (stereo not given in full),,0.77%
CCOC(=O)c1ccc(NC(=O)c2nc[nH]c2C(=O)NCc2ccccc2)cc1,5.62 µM (active),
Cc1ccccc1C(=O)Nc1ccc(N2CCCCCC2)cc1,,-4.72%
Cc1ccc(C(C)C)cc1OCC(=O)Nc1ccccc1N1CCCC1,,-3.18%
S=C(NN=C1CCN(Cc2ccccc2)CC1)NC1CCCCC1,,-1.84%
O=C(CC(=O)N/N=C\c1ccc(F)cc1)NCCc1ccccc1,,-1.58%
CCOc1ccc2[nH]c(=O)c(CN(CCCO)S(=O)(=O)c3ccc(F)cc3)cc2c1,,0.404%
O=[N+]([O-])c1ccccc1N/N=C1\CCc2ccccc21,,7.72%
Cc1cc(C(=O)NCCc2ccc(Cl)cc2)c(C)o1,,-6.63%
COc1ccc(NC(=O)CCCC(=O)c2ccccc2)cc1,,5.32%
O=C(/C=C/c1ccc(F)cc1)NC(=S)NNC(=O)c1cccnc1,10 µM (active),
CCOC(=O)N1CCC(N2Cc3cccc(C(=O)Nc4ccc(S(=O)(=O)N(CC)CC)cc4)c3C2=O)CC1,,-6.58%
Cc1ccc(NS(=O)(=O)c2ccc(C)c(NC(=O)COc3ccc4ccccc4c3)c2)c(C)c1,,-3.61%
Cc1nonc1NC(=O)c1ccccc1Br,,-14.3%
COc1ccc(C(C)NC(=O)C23CC4CC(CC(C4)C2)C3)cc1 (stereo not given),,-3.97%
COC(=O)c1sccc1NC(=O)COc1ccc(Cl)cc1,,-1.35%
N#CCSc1nc(-c2ccccc2)nc2ccc(F)cc12,,0.836%
C=C(C)COc1ccc(-c2n[nH]c(C)c2-c2ccccc2OC)c(O)c1,14.1 µM (active),
CCC(NC(=O)c1cc(COc2ccc(F)c(F)c2)on1)c1ccncc1 (stereo not given),,-21%
O=C(NNC(=S)Nc1ccc(F)cc1)[C@H]1C[C@@H]1c1ccccc1,,-19.7%
C=CCn1c(SCC(=O)NC23CC4CC(CC(C4)C2)C3)nc(O)cc1=O,,-4.61%
COc1ccc(NC(=O)Nc2cccc3cccnc23)cc1,,3.34%
COCCN(CCOC)S(=O)(=O)c1ccc(/C(O)=C(\C#N)c2nc3ccccc3[nH]2)cc1,,25.6%

SMILES,Potency,"activity, negative = inhibition"
Cc1noc(C)c1CCC(=O)N1CCCC(CO)(Cc2ccccc2)C1 (stereo not given),,-1.97%
Cc1cc(C)cc(NS(=O)(=O)Cc2ccccc2)c1,,5.47%
COc1ccc(C(=O)NC(=S)N2CCNC(=O)C2CC(=O)OC(C)C)cc1 (stereo not given),10 µM (active),
COc1ccc(NC(=O)NNC(=O)COc2cc(C)c(Cl)c(C)c2)c(OC)c1,,-14.3%
CC(=O)c1ccc(S(=O)(=O)N(C)CCCC(=O)N(C)Cc2ccccc2F)cc1,,12.7%
COc1ccc(N)c(OC)c1,,-2.22%
O=C(COc1ccccc1Cl)N1CCCCCCC1,,-6.99%
Cc1ccc(CN2CCC(n3nccc3NC(=O)CCCc3ccccc3)CC2)o1,,-18.3%
Cc1ccccc1C(=O)N1CCN(c2ccc(NC(=O)c3cccs3)cc2)CC1,,-20.2%
CC(=O)NCCC(=O)Nc1nc(-c2ccc3c(c2)OCCO3)cs1,,-10%
C=CCn1c(=O)c(C(=O)NCc2ccc3c(c2)OCO3)c(O)c2ccccc21,,-4.31%
C#CCOc1ccc(/C=C2/C(=O)ON=C2C)cc1OCC,,-17.6%
CCCCNC(=O)C(=O)c1ccccc1NC(C)=O,,-3.25%
O=C(N/N=C/c1ccccn1)C12CC3CC(CC(C3)C1)C2,20 µM (active),
COc1ccc(C(=O)Nc2ccc(NC(=O)C(C)C)nc2)cc1,,6.09%
NC(=O)COC(=O)/C=C/c1ccc2ccccc2n1,,2.36%
COc1cc(NS(=O)(=O)c2ccc3ccccc3c2)c2ncccc2c1,708 nM (active) and 562 nM (active),
COc1ccc(C(=O)N2CCCC(C(=O)c3ccccc3OC)C2)cc1OC (stereo not given),,2.57%
O=C(N/N=C/c1ccccc1O)/C(=C/c1ccccc1)CCO,1.12 µM (active),
CC(=O)N1c2ccc(S(=O)(=O)N3CCC(C(=O)N4CCN(c5ccccc5)CC4)CC3)cc2CC1C (stereo not given),,4.75%
Cn1cc(S(=O)(=O)Nc2ccc(Cl)cc2Cl)c(=O)n(C)c1=O,,-9.29%
COc1cccc(NC(=O)N2C3CCCC2CC(NC(C)=O)C3)c1 (stereo not given),,0.59%

# Reference: PubChem BioAssay AID2546 (National Center for Advancing Translational Sciences (NCATS), 2010)
